Reference: PubChem BioAssay (Tox21)
Inconclusive results are not listed. Values without a mark were called inactive. Active and inactive are the calls of the source. The call rests on the fitted dose curve.

Test: qHTS assay to identify small molecule agonists or antagonists of the thyroid stimulating hormone receptor (TSHR) signaling pathway - wild type cell line counter screen (AID 1259384)
Settings: HEK293 wild type, cAMP HTRF counter-screen, active compounds read high; series mostly up to 92.4 µM
Source text: U.S. Tox21 Program National Center for Advancing Translational Sciences [NCATS] NIH Chemical Genomics Center [NCGC] U.S. Environmental Protection Agency [EPA] National Institutes of Environmental Health Sciences [NIEHS] National Toxicology Program [NTP] U.S. Food and Drug Administration [FDA] Tox21 Assay Overview: TSHR is the receptor for thyrotropin (thyroid stimulating hormone or TSH), a member of the glycoprotein hormone family. TSH is released by the anterior pituitary gland and is the main regulator of thyroid gland growth and development. Upon binding circulating thyrotropin, a G-protein signal cascade activates adenylyl cyclase and […] cAMP concentration is increased. cAMP is a key second messenger involved extensively in cellular signal transduction pathways associated with the majority of G-protein coupled receptors (GPCRs). The activation of these GPCRs by neurotransmitters, lipids, nucleotides, peptides and hormones results in the activation or the inhibition of plasma membrane-bound adenylate cyclase through heterotrimeric G-proteins. A cell-based TSHR-Hek293 assay can be used to identify TSHR agonists. To eliminate the false positive compounds identified from screening a cell-based TSHR-Hek293 cell line, cAMP assay in a wild type Hek293 cells was used as a counter screening.
Tox21 Assay Protocol Summary: Hek293 cells (wild type) were dispensed at 800 cells/4 uL/well in 1536-well white plates using a Multidrop dispenser. After the assay plates were incubated at a 37 C/5% CO2 incubator for 18 hrs, 23 nL of compounds dissolved in DMSO, positive controls or DMSO only was transferred to the assay plate by a pin tool, followed by 1 ul medium containing Ro20-1724. After 30 min of incubation at room temperature, 2.5 ul/well of cAMP-d2 and 2.5 ul/well of anti-cAMP-cryptate were added respectively into the assay plates using a Flying Reagent Dispenser. The plates were incubated at room temperature for 1 hr. The fluorescence intensity in the plates was measured using an Envision plate reader. Each test compound was measured at 15 concentrations and in triplicates.
On the % scale 0 is the no-effect control and ±100 the full control effect.

Question: With `Clc1ccc(C2(Cn3cncn3)CC(Br)CO2)c(Cl)c1` (stereo not given) as the compound, how does the outcome read?
Answer: inactive

Question: For `Clc1ccc(C(OCCN2CCCCC2)c2ccccc2)cc1` (stereo not given), which outcome is on record?
Answer: inactive

Question: With `NCC(CC(=O)O)c1ccc(Cl)cc1` (stereo not given) as the compound, how does the cAMP activity change read?
Answer: 0.519% [at 0.349 µM]

Question: For `Cl/C=C\Cl`, which outcome is on record?
Answer: inactive

Question: With `CC1C(=O)C[C@]2(C(C)C)C[C@H]12` (stereo not given in full) as the compound, how does the outcome read?
Answer: inactive

Question: For `C=CC(=O)NCNC(=O)C=C`, which outcome is on record?
Answer: inactive

Question: With `CO[C@@H]1[C@H](OC(=O)NC(=O)CCl)CC[C@]2(CO2)[C@H]1[C@@]1(C)O[C@@H]1CC=C(C)C` as the compound, how does the cAMP activity change read?
Answer: 2.97% [at 18.9 µM]

Question: With `Brc1ccccc1` as the compound, how does the outcome read?
Answer: inactive

Question: With `CC(C)=CCOc1c2occc2cc2ccc(=O)oc12` as the compound, how does the outcome read?
Answer: inactive

Question: Which outcome does the source give for `CC(Cl)Cl` here?
Answer: inactive

Question: With `ClP(Cl)(Cl)(Cl)Cl` as the compound, how does the outcome read?
Answer: inactive

Question: With `COC(=O)c1cncn1C(C)c1ccccc1` (stereo not given) as the compound, how does the outcome read?
Answer: inactive

Question: With `COP(=O)(OC)O/C(=C/Cl)c1cc(Cl)c(Cl)cc1Cl` as the compound, how does the outcome read?
Answer: inactive

Question: With `C#CCOC(C(=O)OCCN(C)C)(c1ccccc1)c1ccccc1` as the compound, how does the outcome read?
Answer: inactive

Question: For `O=C(O)C(F)(F)C(F)(F)C(F)(F)C(F)(F)C(F)(F)C(F)(F)C(F)(F)C(F)(F)C(F)(F)F`, which outcome is on record?
Answer: inactive

Question: For `CCCCC(CC)COP(=O)(Oc1ccccc1)Oc1ccccc1` (stereo not given), which outcome is on record?
Answer: inactive

Question: Which outcome does the source give for `ClCc1cccc(Cl)c1` here?
Answer: inactive

Question: With `CCC(C)(NC(=O)c1cc(Cl)c(C)c(Cl)c1)C(=O)CCl` (stereo not given) as the compound, how does the outcome read?
Answer: inactive

Question: For `Clc1cc(Cl)c(Cl)c(Cl)c1`, which outcome is on record?
Answer: inactive

Question: Which outcome does the source give for `ClCCCCBr` here?
Answer: inactive

Question: Which outcome does the source give for `O=C(NC(=O)c1c(F)cccc1F)Nc1ccc(OC(F)(F)C(F)OC(F)(F)F)c(Cl)c1` (stereo not given) here?
Answer: inactive

Question: For `CCCN(CCCl)c1c([N+](=O)[O-])cc(C(F)(F)F)cc1[N+](=O)[O-]`, which outcome is on record?
Answer: inactive

Question: With `O=[N+]([O-])c1cc(C(F)(F)F)cc([N+](=O)[O-])c1Cl` as the compound, how does the outcome read?
Answer: inactive

Question: With `CCN(C)N=O` as the compound, how does the outcome read?
Answer: inactive

Question: For `C[C@H]1CNCCc2ccc(Cl)cc21`, which outcome is on record?
Answer: inactive

Question: With `O=C(N[C@H](c1ccccc1)[C@@H]1CN2CCC1CC2)c1c(Cl)ccc(C(F)(F)F)c1Cl` as the compound, how does the outcome read?
Answer: inactive

Question: With `O=S(=O)(O)C(F)(F)C(F)(F)C(F)(F)C(F)(F)F` as the compound, how does the outcome read?
Answer: inactive

Question: Which outcome does the source give for `OCCCBr` here?
Answer: inactive

Question: Which outcome does the source give for `C=CC[C@]1(O)CC[C@H]2[C@@H]3CCC4=CC(=O)CCC4=C3C=C[C@@]21C` here?
Answer: inactive

Question: With `C=CC(=O)OCCCCO` as the compound, how does the outcome read?
Answer: inactive

Question: For `COC(=O)C(Cl)C(=O)OC`, which outcome is on record?
Answer: inactive

Question: With `Sc1ccccc1Cl` as the compound, how does the outcome read?
Answer: inactive

Question: With `NC(=O)CI` as the compound, how does the outcome read?
Answer: inactive

Question: With `c1ccc(CN2CCNCC2)cc1` as the compound, how does the outcome read?
Answer: inactive

Question: With `CC1Sc2c(C(=O)O)c(=O)c3cc(F)c(N4CCNCC4)cc3n21` (stereo not given) as the compound, how does the outcome read?
Answer: inactive

Question: With `CCOP(=S)(OCC)SCn1nnc2ccccc2c1=O` as the compound, how does the outcome read?
Answer: inactive

Question: For `BrCC(Br)C1CCC(Br)C(Br)C1` (stereo not given), which outcome is on record?
Answer: inactive

Question: For `CCCCN(N=O)C(=N)N[N+](=O)[O-]`, which outcome is on record?
Answer: inactive

Question: Which outcome does the source give for `CCCC(Cn1cncn1)c1ccc(Cl)cc1Cl` (stereo not given) here?
Answer: inactive

Question: For `COC(C)(C)CCC[C@H](C)C/C=C/C(C)=C/C(=O)OC(C)C`, which outcome is on record?
Answer: inactive
